Source: the supplement of paper PMC11417369
± gives the standard deviation of the averaged measurements. Over roughly 25,000 sequences, “ln(normalized median fluorescence intensity)” has its median near 10; the highest 2% begin near 12. The list comes from a sample in which the highest values are over-represented; it also holds similar and randomly drawn sequences.

system: PfAP2-G AP2 domain (GST-tagged); assay: gcPBM binding intensity (ln(normalized median fluorescence intensity)); higher = stronger DNA binding
Summary of the method: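 Binding intensity is the highest Masliner-normalised natural-log median intensity over replicate spots in either probe orientation. To obtain it, GST-tagged P. falciparum DNA-binding domains made in E. coli were incubated for 1 h on an Agilent 4 × 180k array of primer-extended double-stranded 36-bp intergenic genomic probes plus negative controls. Detection used Alexa488 anti-GST antibody with scanning at 488 nm.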

| Sequence | gcPBM binding intensity (ln) |
| --- | --- |
| TTACATTATATACATACACACCCACCCACAAAAAAA [CACACA_site8187] | 10.7 ± 0.47 |
| AATATATTTATATAGTGTACATTTTTTATATATGTA [XGTACX_site8142] | 11.3 ± 0.78 |
| GTAATTTTAAAGAAAAGTACACATTTATTAATTATT [XGTACX_site4468] | 11.5 ± 1.2 |
| CCATTTACAAAAAGGAGTACACAAATATATGTTTAA [XGTACX_site649] | 11.6 ± 0.93 |
| TTTTTTCTTTTTATGTGTACTTATTTTATTTAATAA [XGTACX_site1080] | 11.7 ± 1.1 |
| TTTCCTGGTCAAGGGGTTACGGTTACGTCCTCTTGC [CACACA_negctrl_site856] | 10.7 ± 0.49 |
| TATGATATAATTATGTGTACACAATTTTTTTTTTTT [XGTACX_site1084] | 11.6 ± 0.8 |
| TAATATTCAATTATACGTACACATATATATATATAT [XGTACX_site4245] | 11.8 ± 1.1 |
| AACAATTATTGTAATGCATGCACTGAATATAGAAAG [TGCATGCA_site889] | 10.2 ± 0.18 |
| AAGAAAATTAAATTAACACACATAAATATATATATA [CACACA_site1664] | 9.85 ± 0.28 |
| ATGGACAAGTTAAACGCACACAAATATATACACCCA [CACACA_site8478] | 10.6 ± 0.39 |
| TATATATATTTATACACACAAACATAATACTACTTA [CACACA_site2022] | 10.3 ± 0.22 |
| AATGTGCCCACGCGTACACACAAAAAAAGAAAAAAA [CACACA_site2003] | 11.7 ± 1.1 |
| AATTTTGTTAAAAGGACACACAATTCAATATATTAA [CACACA_site647] | 11.1 ± 0.73 |
| TTATATGTTTTGTGTACACAATTTATTAAATTAATA [CACACA_site5645] | 11.7 ± 0.88 |
| TATACATAAAACAGTTCACACATTGTATGAATATAT [CACACA_site4751] | 9.855 ± 0.035 |
| AATGTTAAAAATGAAAGTACATGGAATTTATTATTT [XGTACX_site4095] | 11 ± 0.56 |
| TATATATATATTTATACACACATTAGTGTATACATG [CACACA_site2950] | 10.3 ± 0.22 |
| AAAAAAAATTTTATCTGTACACATTTTTTTCTTTTT [XGTACX_site4229] | 11.6 ± 0.74 |
| GACATTAAAATGAAATATACATATATATGTATATAT [TGCATGCA_negctrl_site601] | 9.635 ± 0.049 |
| TATGGAACACACCTTAATATGTGATAAAATATGATA [GTGCAC_negctrl_site718] | 10 ± 0.2 |
| TATAAATTATATATTTGTACGTATATCACATATATA [XGTACX_site7053] | 11.3 ± 0.84 |
| TTTTTTTGCGCGGGAAGAATAAAATTTATAGAATAT [TGCATGCA_negctrl_site306] | 10.4 ± 0.36 |

| Sequence | gcPBM binding intensity (ln) |
| --- | --- |
| ATAATACCATTAATTTGTACATATATATTATATATA [XGTACX_site4345] | 10.9 ± 0.49 |
| ATAAGCTCATGCAGGTGTACACAAAAAGAAAAAAAA [XGTACX_site2433] | 11.6 ± 0.81 |
| TTTATTTTTCCATATGCACACACACCGTATATATAA [CACACA_site8293] | 10.3 ± 0.16 |
| AAAAAAAAAACATACACACACACAAATATTTATATA [CACACA_site437] | 9.85 ± 0.11 |
| TCCTCTTCAATATATATATATTATAAATAAATAAAT [CACACA_negctrl_site1756] | 9.91 ± 0.38 |
| TATATCTACTACACACGTACACAAAATAAGATACCT [XGTACX_site7886] | 11.5 ± 0.97 |
| AAAACTATATTAATGTGTACACATCAAAATATTAAT [XGTACX_site6767] | 11.6 ± 0.84 |
| TAAGTCGCCAAAAGGTGTACACATAATGCATTATCA [XGTACX_site8852] | 11.8 ± 0.79 |
| GCAGGCTAAAAAATTACACACGAAAAAAATGAATTT [CACACA_site3417] | 9.86 |
| TATAAATATTATAATTGTACATATTATAAAAATTTT [XGTACX_site2719] | 11 ± 0.75 |
| ATATATATATATATATGTACTTAATATTTCTTATTT [XGTACX_site6206] | 11 ± 0.76 |
| GATATAATTATGTGTACACAATTTTTTTTTTTTTTT [CACACA_site4501] | 11.7 ± 0.87 |
| ATATATTATTATAACTGTACTTTTTTTGTGGTTAAT [XGTACX_site8266] | 11.5 ± 0.83 |
| TTACACATATTATATATATATAAAAAAAAAAAATAT [CACACA_negctrl_site1684] | 9.82 ± 0.29 |
| TTTATATGTATTAAGTGTACACATATAATGTGTTTG [XGTACX_site6629] | 11.5 ± 0.86 |
| TATATATATATATATTGTACTTTATTTTATATATTC [XGTACX_site5697] | 11.2 ± 0.71 |
| AATATTTATATTTAGTGTACAGAAATAAAAAAAAAA [XGTACX_site6066] | 11.3 ± 0.93 |
| ATATTAATTCTACATTGTACACATGAAAAAATATAA [XGTACX_site8759] | 11.4 ± 0.96 |
| AAAAAAAAAAAAAGTACACACTTTTGCGTACAAGTA [CACACA_site5672] | 11.9 ± 0.83 |
| TCATATAAATACACGTGTACATATATATATTACAGT [XGTACX_site1954] | 11.5 ± 0.81 |
| AAAAAAAAAAAAAGGTGTACAAGTATAATTACATAA [XGTACX_site534] | 11.5 ± 0.95 |
| CAAAGGAAATGGTGTACACAATTTTTCCTTTTTCGT [CACACA_site4800] | 11.8 ± 1.2 |
| TATATTTACATTGTAACACACATGAAATATATATAT [CACACA_site61] | 9.93 ± 0.2 |

| Sequence | gcPBM binding intensity (ln) |
| --- | --- |
| AAGGAGCCTATGAACACACACATGTACAGATATTAA [CACACA_site6107] | 11.1 ± 0.52 |
| TGAATAAATAAGATACGTACACACATATACAAAATA [XGTACX_site7758] | 11.5 ± 0.83 |
| AAAATGTGCCCACGCGTACACACAAAAAAAGAAAAA [CACACA_site2004] | 11.6 ± 0.79 |
| TTTTTTTTTTTAAATTGTACTTATTTTATATTATAT [XGTACX_site1077] | 11.4 ± 0.9 |
| TATATTTTATAAAAAAGTACACATGAAAATGTATTT [XGTACX_site5889] | 11.5 ± 1.1 |
| TATTATATTATGTGATGTACATATTTATATAGGCCC [XGTACX_site4746] | 11.2 ± 0.8 |
| AATAATCATTTTCATAGTACGTATGATTAGAAAAAA [XGTACX_site2589] | 11 ± 0.66 |
| TTTAAAAATTAATTCTGTACACATTTTTATTTTATT [XGTACX_site8] | 11.5 ± 0.8 |
| TTAAAAATGTGTGTGCGTACATAATATTTCGAAAAA [XGTACX_site8197] | 11.6 ± 1 |
| AATAAATTTAGACACACACACACATATAAATAAATA [CACACA_site6531] | 10.1 ± 0.13 |
| AATTTCCTTTTTTAAAGTACACAAAAGTTCACTTTG [XGTACX_site4460] | 11.6 ± 0.98 |
| ATATGTTTTAAGTGTACACATATAATGTATTTTGTT [CACACA_site4929] | 11.6 ± 0.9 |
| ATAAAAAAATAAATAACACACAAAATTACACGAAAA [CACACA_site3620] | 10.01 ± 0.049 |
| ACATCATTTTTATGTACACACACATATACGTTGAAT [CACACA_site5095] | 11.6 ± 0.98 |
| TTACATACATACAAGTGTACGCATATATTAATATTA [XGTACX_site4006] | 11.8 ± 1 |
| ATTAGAGAATCGTAACCCAAATGAACATACTTAAAT [GTGCAC_negctrl_site363] | 10.04 ± 0.035 |
| TTTTATTTACACAGTGGTACTATTAAAAATTAATGA [XGTACX_site6737] | 11 ± 0.7 |
| CATTAATATATATATACATGCACGTTTTAAAAAAAA [TGCATGCA_site875] | 10.1 ± 0.23 |
| CCGCCATTGTACCATCCACACACATATATATATGTA [CACACA_site8866] | 10.9 ± 0.45 |
| ATAAATTGTTCTTTTTGTGTAAACAGAATATTAAAA [CACACA_negctrl_site1022] | 10.1 ± 0.21 |
| ATATATACCTATATTACACACTTCTTATTCTAAGAA [CACACA_site7421] | 9.865 ± 0.092 |
| TCAAAGGAATTTTTATGTACATATAAACTTTATTCT [XGTACX_site3432] | 11.2 ± 0.76 |
| TCAGAGTGAAGTTATACACACATGGTTTTTTTTTTT [CACACA_site2116] | 9.875 ± 0.021 |

| Sequence | gcPBM binding intensity (ln) |
| --- | --- |
| TATACAATATTTATAACACACATATTTATATAAACT [CACACA_site6932] | 9.885 ± 0.078 |
| TATATTAATATGAAAAGTACACATTCTATATATATA [XGTACX_site929] | 11.4 ± 0.91 |
| AATTATTTTAAATATTGTACTATTACAGAATGGTGT [XGTACX_site5693] | 11 ± 0.56 |
| TGGTTAATATGTGAAAGTACATATTATATTAAAATG [XGTACX_site2636] | 11.1 ± 0.58 |
| TATAAATAAATGTGTACACACATTAAAATCAAACGT [CACACA_site2340] | 11.7 ± 0.96 |
| GAAAATTTTTGGTGTACACAAAAAAATCCAAAAAAA [CACACA_site5042] | 11.7 ± 0.87 |
| AATGTGCACACGCGTACACACAAAAAAAGAAAAAAA [CACACA_site7031] | 11.7 ± 1.1 |
| ATAACACAAAAAGGGGGTACAATAAAAAAAAAAAAA [XGTACX_site1652] | 11.5 ± 0.98 |
| CCAATGAGGATATATACACACATACATTAAAAAAAT [CACACA_site5090] | 10 ± 0.17 |
| TTTTTTTAATAAAAGTGTACCAAATTATATACACAT [XGTACX_site6811] | 11.1 ± 0.64 |
| GTAAACAATTATGAACGTACATAAAATAAATGAACA [XGTACX_site7159] | 11.3 ± 0.85 |
| ATATAGAACACCTGTGCATGCAAGTGCTAAAAAATT [TGCATGCA_site213] | 10.2 ± 0.2 |
| CATATTGGTATGCTCATGCACTTTTATTTTGTTATT [GTGCAC_site9553] | 10.2 ± 0.13 |
| AAAATAATATATGTATGTACACAATTATTTATAAGT [XGTACX_site7267] | 11.5 ± 0.89 |
| CAATTTATAAAGAAAACACACATATACATAAATACA [CACACA_site4829] | 10.2 ± 0.16 |
| AGGTGAGCTCAGACTACACACACAAAGAAAAAAATA [CACACA_site8439] | 10.2 ± 0.28 |
| AAAAAAAAAATTTACTGTACACATTTGGGATACTCA [XGTACX_site5191] | 11.7 ± 0.76 |
| TGTTTACACTTTTTTTGTACACATAATTTTATTTGA [XGTACX_site3760] | 11.3 ± 0.81 |
| ACATTCATAAAAAAAAGTACATTTTTTATAAAAGAA [XGTACX_site6197] | 11.4 ± 0.75 |
| TATATAAACCCACCTACACACACAACGTAAATGCAT [CACACA_site8702] | 10.2 ± 0.14 |
| TATAAATAAAAGTGTACACACATTAAAATCAAACGT [CACACA_site5316] | 11.7 ± 0.89 |
